A short description of experiment [1]: qHTS assay to identify small molecule antagonists of the retinoid acid receptor (RAR) signaling pathway - cell viability counter screen (AID 1159551). Further: nearly all actives have a fitted effect of over 35% in size. The essentials: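 ATP-based viability, C3RL4 cells, 6 h at 37 C with 1 uM final retinol co-added after compound; luminescence read 30 min post CellTiter-Glo, RT.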
Experiment [2] is described as follows: qHTS assay to identify small molecule agonists of the retinoic acid receptor (RAR) signaling pathway (AID 1159553). The essentials:
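Quantitative high-throughput format: the Tox21 10K library was tested on C3RL4 RARE-luciferase cells for 6 hr at 37 C and 5% CO2, with luminescence measured after a 30 min room-temperature reagent step.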

The nature of experiment [3]: qHTS assay to identify small molecule antagonists of the estrogen related receptor (ERR) signaling pathway from Tox21 library - cell viability counter screen (AID 1224834). Further: nearly all actives have a fitted effect of over 30% in size. Summed up:
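Compounds in DMSO were pinned onto ERR cells that had been incubated for 6 h, and the plates were held at 37 C for 17.5 h. CellTiter-Fluor reagent was then added and fluorescence was measured after 30 min.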
On the technique in general: qHTS replaces the single test concentration by a dilution series.

The target of experiment [4] is Luciferin 4-monooxygenase (Photinus pyralis) (UniProt P08659). Kind of experiment: qHTS assay to identify small molecule inhibitors of firefly luciferase (AID 1224835). Further: nearly all actives have a fitted effect of over 25% in size. Summed up: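 Inhibition of purified Photinus luciferase is measured by luminescence. Substrate levels (D-luciferin, ATP) sit at their KM values. Each compound is tested in a concentration series.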
Luciferin 4-monooxygenase (Photinus pyralis), sequence (P08659 whole entry, looked up): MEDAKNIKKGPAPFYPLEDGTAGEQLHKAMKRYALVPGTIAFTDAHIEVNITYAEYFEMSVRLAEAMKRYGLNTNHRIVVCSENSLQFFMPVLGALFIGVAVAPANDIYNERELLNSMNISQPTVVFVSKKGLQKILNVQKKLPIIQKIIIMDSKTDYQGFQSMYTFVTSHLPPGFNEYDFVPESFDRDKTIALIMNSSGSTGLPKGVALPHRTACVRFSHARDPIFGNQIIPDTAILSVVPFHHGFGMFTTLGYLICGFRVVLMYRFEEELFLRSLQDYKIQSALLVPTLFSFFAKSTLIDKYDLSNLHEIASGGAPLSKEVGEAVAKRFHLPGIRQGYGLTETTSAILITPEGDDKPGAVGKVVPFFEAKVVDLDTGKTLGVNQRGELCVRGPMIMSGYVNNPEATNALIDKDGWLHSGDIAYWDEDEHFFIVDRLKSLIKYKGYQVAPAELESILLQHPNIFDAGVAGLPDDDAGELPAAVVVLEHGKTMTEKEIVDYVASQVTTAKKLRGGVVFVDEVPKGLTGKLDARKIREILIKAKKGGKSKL

The nature of experiment [5]: qHTS assay to identify small molecule agonists of the constitutive androstane receptor (CAR) signaling pathway - cell viability counter screen (AID 1224836). Further: nearly all actives have a fitted effect of over 45% in size. The essentials:
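HepG2-CYP2B6-hCAR, 2500 cells/well, 4 h pre-incubation; cpd 15 conc + PK11195 0.75 uM final; 23 h, 37 C/5% CO2; CellTiter-Fluor, fluorescence.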

Experiment [6] in a line: qHTS assay to identify small molecule antagonists of the constitutive androstane receptor (CAR) signaling pathway - cell viability counter screen (AID 1224837). Further: nearly all actives have a fitted effect of over 45% in size. The essentials:
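Cells are seeded, rested 4 hr at 37 C/5% CO2, dosed with compound (15-point series) and 50 nM CITCO, incubated a further 23 hr, and then CellTiter-Fluor reagent is added before fluorescence is read. The line is HepG2 with stable hCAR and CYP2B6-2.2kb.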

Experiment [7] is described as follows: qHTS assay to identify small molecule antagonists of the estrogen related receptor signaling pathway with the pleiotropic PPARgamma coactivator (PGC) from Tox21 10K library - cell viability counter screen (AID 1224840; active means well fitted cell-killing curve with a large enough effect in the repeat runs, not every such curve was filed as active; further: nearly all actives have a fitted effect of over 40% in size). Summed up:
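Cell viability is measured by CellTiter-Fluor fluorescence in PGC/ERR cells that receive compounds after a 6-hour attachment period and are then incubated 17.5 hours at 37 C.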

A short description of experiment [8]: qHTS assay to identify small molecule antagonists of the estrogen related receptor signaling pathway with the pleiotropic PPARgamma coactivator (PGC) from Tox21 10K library (AID 1224841; call rule not given here; further: actives are mostly falling curves and most rising ones were filed inactive; nearly all actives have a fitted effect of over 50% in size; further: potency means the concentration at half of the fitted maximal effect). The essentials: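 Cells stably carrying the PGC/ERR reporter, seeded at 2,000 per well, received pin-transferred compounds 6 h post-plating. Exposure lasted 18 h at 37 C. Signal: One-Glo luminescence.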

Experiment [9] in a line: qHTS assay to identify small molecule agonists of the estrogen related receptor signaling pathway with the pleiotropic PPARgamma coactivator (PGC) from Tox21 10K library (AID 1224842). Further: nearly all actives have a fitted effect of over 15% in size. Summed up: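 Luminescence from One-Glo (30 min, room temperature) measured after PGC/ERR cells had 18 h at 37 C with pinned compound (23 nL in DMSO). Cells had been seeded at 2,000 per well and pre-incubated 6 h.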

Experiment [10] deals with Thyrotropin receptor (Homo sapiens) (UniProt P16473). Kind of experiment: qHTS assay to identify small molecule agonists of the thyroid stimulating hormone receptor (TSHR) signaling pathway (AID 1224843; calls by dose curve; further: nearly all actives have a fitted effect of over 45% in size). The essentials:
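A cell-based cAMP HTRF format was run in TSHR-transfected HEK293 cells, 800 per well. Treatment: 30 min, room temperature. Detection: 1 h with labelled cAMP and anti-cAMP cryptate. Concentration-response over 15 points, three replicates.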

Experiment [11] is described as follows: qHTS assay to identify small molecule agonists of the hypoxia (HIF-1) signaling pathway - cell viability counter screen (AID 1224844; calls by dose curve; further: nearly all actives have a fitted effect of over 50% in size). Summed up:
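Viability counter screen: HRE-bla ME-180 cells plated 5 hrs before compound addition, treated 17 hrs at 37C and 5% CO2, then CellTiter-Glo added after the FRET reporter read; luminescence after 30 min.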

Experiment [12] can be described thus: qHTS assay to identify small molecule agonists of H2AX (AID 1224845; active means well fitted activation curve with a large enough effect in the signal ratio in the repeat runs, not every such curve was filed as active; the % refers to the signal ratio). The essentials:
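Phospho-H2AX Ser139 measured by HTRF (ex 320 nm; em 665 and 620 nm) after 24 hr antibody incubation. Compounds, 15 concentrations, 0.76% DMSO, were applied to CHO-K1 cells for 3hr at 37C before lysis.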

Experiment [13] is described as follows: qHTS assay to identify small molecule agonists of H2AX - cell viability counter screen (AID 1224847; calls by dose curve;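 further: wild-type CHO-K1 cells; top concentration of the series differs between compounds; nearly all actives have a fitted effect of over 30% in size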). The essentials: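 Cells plated first: CHO-K1, 1000 per well in 10% FBS medium, incubated overnight at 37C. Then 15-point compound titration added (final DMSO 0.76%) for 3 hr. Finally CellTiter-Glo added and luminescence read.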
The nature of experiment [14]: qHTS assay to identify small molecule antagonists of the estrogen related receptor (ERR) signaling pathway from Tox21 library (AID 1224848). Further: nearly all actives have a fitted effect of over 50% in size. The essentials:
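ERR cell line, 2,000 cells/well. 6 h settle, then compound (DMSO) added; 18 h at 37 C; ONE-Glo luminescence after 30 min RT.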

Experiment [15] in a line: qHTS assay to identify small molecule agonists of the estrogen related receptor (ERR) signaling pathway from Tox21 library (AID 1224849; calls by dose curve; further: nearly all actives have a fitted effect of over 15% in size). Conditions: ERR reporter cell line, ONE-Glo luciferase, 18 h; at 92.4 µM (top of the series) unless noted. The essentials:
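Quantitative HTS in agonist format: NTP ERR cell line, compounds transferred in DMSO after 6 h plating, 18 h incubation at 37 C, ONE-Glo luminescence endpoint.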

Experiment [16] can be described thus: qHTS RealTime-Glo MT Cell Viability Assay in HepG2 cells - 24 hour (AID 1224867). Further: nearly all actives have a fitted effect of over 50% in size. The essentials:
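qHTS, HepG2, 600 cells/well, RealTime-Glo (NanoLuc + prosubstrate) added with cells; 5 h preincubation; DMSO compound addition; 37 C; luminescence at 0/8/16/24/32/40 h.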

In experiment [17] the target is Nuclear receptor subfamily 1 group I member 3 (Homo sapiens) (UniProt Q14994). Kind of experiment: qHTS assay to identify small molecule agonists of the constitutive androstane receptor (CAR) signaling pathway (AID 1224839).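 Further: HepG2 cells stably carrying human CAR and a CYP2B6 luciferase reporter; nearly all actives have a fitted effect of over 15% in size.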 The essentials: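 HepG2-CYP2B6-hCAR cells, 2500/well, 4 h pre-incubation; compounds 15 conc.; PK11195 0.75 uM final; 24 h, 37 C/5% CO2; ONE-Glo luciferase read.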
Nuclear receptor subfamily 1 group I member 3 (Homo sapiens), sequence (Q14994 whole entry, looked up): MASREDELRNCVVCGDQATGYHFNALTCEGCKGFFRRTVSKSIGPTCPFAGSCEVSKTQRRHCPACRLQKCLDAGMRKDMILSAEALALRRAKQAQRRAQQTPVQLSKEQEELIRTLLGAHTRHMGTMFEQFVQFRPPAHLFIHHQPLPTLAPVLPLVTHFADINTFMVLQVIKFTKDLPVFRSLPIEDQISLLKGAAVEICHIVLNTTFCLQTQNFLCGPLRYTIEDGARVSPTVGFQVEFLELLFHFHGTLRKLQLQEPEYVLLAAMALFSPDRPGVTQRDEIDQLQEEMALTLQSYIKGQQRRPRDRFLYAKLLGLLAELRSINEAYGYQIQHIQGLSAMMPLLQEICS

Experiment [18] in a line: qHTS assay to identify small molecule agonists of the hypoxia (HIF-1) signaling pathway (AID 1224846; active means well fitted activation curve with a large enough effect in the signal ratio in the repeat runs, not every such curve was filed as active; the % refers to the signal ratio). The essentials: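 Agonist mode reporter screen. ME-180 cells stably expressing bla under HRE control received test compounds in DMSO for 17 hrs (37C, 5% CO2), and beta-lactamase activity was then detected with the CCF4-AM FRET substrate.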
For experiment [19], the target named is Nuclear receptor subfamily 1 group I member 3 (Homo sapiens) (UniProt Q14994). Kind of experiment: qHTS assay to identify small molecule antagonists of the constitutive androstane receptor (CAR) signaling pathway (AID 1224838).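 Further: HepG2 cells stably expressing hCAR with CYP2B6 luciferase reporter stimulated by CITCO; nearly all actives have a fitted effect of over 40% in size.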 The essentials:
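Luminescence from a CYP2B6-2.2kb promoter reporter in hCAR-expressing HepG2 cells reflects CAR signaling. Cells received compounds at 15 concentrations and 50 nM CITCO (final), then incubated 24 h at 37 C/5% CO2.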

Experiment [20] is described as follows: qHTS assay to identify small molecule antagonists of the retinoic acid receptor (RAR) signaling pathway (AID 1159552; further: nearly all actives have a fitted effect of over 50% in size). Summed up: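 Cells of the C3RL4 line were seeded, incubated overnight, then dosed with compounds in DMSO followed immediately by retinol (1 uM final). Six hours later luciferase detection reagent went in; signal was measured after 30 min at RT.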

Unmarked numbers belong to inactive results. Records with an inconclusive call do not appear. Active and inactive are the calls of the source. Unless noted, the call rests on the fitted dose curve; in most records, active means well fitted curve in the direction sought with a large enough effect in the repeat runs; inconclusive means weak or mixed curves; inactive means no such curve, though single readings can be large; an effect the other way counts as inactive or inconclusive.

Experimental findings from PubChem BioAssay (Tox21) are described below.
On the % scale 0 is the no-effect control and ±100 the full control effect.

Thyrotropin receptor (Homo sapiens), sequence (P16473 whole entry, looked up): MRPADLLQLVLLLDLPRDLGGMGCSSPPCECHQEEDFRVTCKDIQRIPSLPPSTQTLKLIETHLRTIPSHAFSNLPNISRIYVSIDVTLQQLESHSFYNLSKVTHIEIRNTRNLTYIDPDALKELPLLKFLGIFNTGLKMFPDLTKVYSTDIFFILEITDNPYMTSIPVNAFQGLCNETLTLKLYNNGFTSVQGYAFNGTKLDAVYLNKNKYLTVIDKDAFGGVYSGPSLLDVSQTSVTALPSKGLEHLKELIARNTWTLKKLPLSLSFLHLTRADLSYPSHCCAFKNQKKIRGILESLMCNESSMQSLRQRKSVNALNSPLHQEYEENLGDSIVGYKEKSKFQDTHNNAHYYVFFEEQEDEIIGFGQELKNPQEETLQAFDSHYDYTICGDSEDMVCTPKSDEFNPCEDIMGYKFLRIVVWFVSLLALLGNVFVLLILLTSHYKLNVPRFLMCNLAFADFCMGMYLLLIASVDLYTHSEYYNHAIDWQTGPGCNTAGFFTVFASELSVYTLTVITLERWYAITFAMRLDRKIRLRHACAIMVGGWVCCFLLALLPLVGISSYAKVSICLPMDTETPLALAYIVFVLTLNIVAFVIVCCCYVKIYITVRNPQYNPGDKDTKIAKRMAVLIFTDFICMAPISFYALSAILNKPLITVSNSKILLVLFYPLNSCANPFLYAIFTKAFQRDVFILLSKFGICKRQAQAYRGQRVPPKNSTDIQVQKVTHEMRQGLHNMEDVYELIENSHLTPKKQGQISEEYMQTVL

For `CC[C@@]1(c2ccccc2)NC(=O)N(C)C1=O`, the compound was classed as inactive in experiment [1], in experiment [3], in experiment [5], in experiment [6], in experiment [7] and in [11]. Further, the call in experiment [12], in experiment [13], in experiment [14] and in [16] was inactive. The Potency entry in experiment [2], in [4], in experiment [8], in experiment [9] and in experiment [10] was “inactive” in each case. For the same compound, in experiment [15], the activity change, positive = activation was 3.28% [at 42.5 µM].
As for `O=Cc1ccccc1S(=O)(=O)O`, the call in experiment [1], in experiment [3], in [5], in experiment [6], in experiment [7] and in experiment [11] was inactive. Further, the compound was called inactive in experiment [12], in [18], in experiment [13] and in experiment [16]. Moreover, the Potency result in experiment [2], in [4] and in experiment [17] was “inactive” throughout.
In the case of `CC(=O)OCC(=O)[C@@]1(O)CC[C@H]2[C@@H]3CCC4=CC(=O)C=C[C@]4(C)[C@H]3[C@@H](O)C[C@@]21C`, the result in [1], in experiment [3], in [5], in experiment [6], in experiment [7] and in experiment [11] was inactive. The compound was classed as inactive in experiment [12], in [13] and in [16]. The Potency result in experiment [2] and in experiment [4] was “inactive” each time.
Consider `CCCCCC(=O)CC`, for which the compound was classed as inactive in [1], in experiment [3], in experiment [5], in [6], in experiment [19] and in [7]. Moreover, the outcome in experiment [11], in experiment [12], in experiment [18], in experiment [13] and in [16] was inactive. The Potency result in experiment [4], in experiment [17] and in [10] was “inactive” in each case.
With `C=CCON/C(CCC)=C1\C(=O)CC(C)(C)C(C(=O)OC)=C1O`, the call in experiment [1], in experiment [3], in experiment [5], in experiment [6], in [19] and in experiment [7] was inactive. Besides, the call in experiment [11], in [12], in [18] and in [16] was inactive. The Potency entry in [2], in [4], in [17] and in [10] was “inactive” each time.
Regarding `O=C1Nc2ccccc2C1=O`, the call in experiment [1], in experiment [3], in experiment [5], in [6], in [19] and in [7] was inactive. The compound was classed as inactive in experiment [11], in experiment [12], in [18], in experiment [13], in [14] and in experiment [16]. The Potency result in experiment [2], in experiment [4], in experiment [9] and in [10] was “inactive” each time. Also, the Potency in experiment [8] is 13.6 µM (active). For the same compound, in experiment [15], the activity change, positive = activation was -1.92%.
With `N#Cc1ccccc1C#N`, the outcome in [1], in [20], in experiment [3], in [5], in experiment [7] and in [11] was inactive. Further, the result in experiment [12], in experiment [18], in experiment [13] and in experiment [16] was inactive. Moreover, the Potency result in experiment [2] and in experiment [4] was “inactive” in each case.
With `C/C=C(\C)C=O`, the call in experiment [1], in experiment [3], in experiment [5], in experiment [7], in experiment [11] and in experiment [12] was inactive. The result in experiment [18], in [13] and in experiment [16] was inactive. In addition, the Potency entry in experiment [2], in experiment [4] and in [10] was “inactive” throughout.
On to `C=CCN(CC=C)CC=C`, for which the compound was classed as inactive in experiment [1], in experiment [3], in [5], in [19], in experiment [7] and in experiment [12]. Moreover, the compound was called inactive in experiment [18], in experiment [13] and in [16]. The Potency result in experiment [2], in experiment [4], in experiment [17] and in experiment [10] was “inactive” in each case.
